# Measurements reported in the supplement of paper PMC8728848.
# The full list was thinned out, with the strongest signals kept by preference.
# B1: Gal 10 (Homo sapiens), Q05315 (protein)
# chain: MSLLPVPYTEAASLSTGSTVTIKGRPLVCFLNEPYLQVDFHTEMKEESDIVFHFQVCFGRRVVMNSREYGAWKQQVESKNMPFQDGQEFELSISVLPDKYQVMVNGQSSYTFDHRIKPEAVKMVQVWRDISLTKFNVSYLKR
# Experiments:
# Assay in all cases: glycan array binding signal (z-score within array); higher = stronger binding
# Details in all cases: glycan notation: IUPAC condensed, linker removed
# Gal6S(b1-4)Glc6S = target: Gal6S(b1-4)Glc6S
# Outline: (§1)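 Glycan array data were curated from 3228 arrays in the Consortium for Functional Glycomics database and kept only where the protein sequence was available. Glycan names were converted to IUPAC-condensed notation, and columns mapping to the same glycan were averaged. The binding signal is a within-array Z-score, averaged across arrays of the same protein sequence at different concentrations or buffers and across linkers. Negative Z-scores can be read as non-binding.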
# Gal6S(b1-4)GlcNAc = target: Gal6S(b1-4)GlcNAc
# Outline: as §1
# GalNAc(a1-3)Gal = target: GalNAc(a1-3)Gal
# Outline: as §1
# GalNAc(a1-3)GalNAc = target: GalNAc(a1-3)GalNAc
# Outline: as §1
# GalNAc(b1-3)GalNAc = target: GalNAc(b1-3)GalNAc
# Outline: as §1
# GalNAc(b1-4)Gal(b1-4)Glc = target: GalNAc(b1-4)Gal(b1-4)Glc
# Outline: as §1
# Glc(b1-4)Glc = target: Glc(b1-4)Glc
# Outline: as §1
# [1] = target: GlcNAc(a1-4)Gal(b1-4)GlcNAc
# Outline: as §1
# [2] = target: GlcNAc(a1-4)Gal(b1-4)GlcNAc(b1-3)Gal(b1-4)GlcNAc(b1-3)Gal(b1-4)GlcNAc
# Outline: as §1
# [3] = target: GlcNAc(a1-4)Gal(b1-4)GlcNAc(b1-3)Gal(b1-4)[Fuc(a1-3)]GlcNAc(b1-3)Gal(b1-4)[Fuc(a1-3)]GlcNAc
# Outline: as §1
# [4] = target: GlcNAc(b1-3)Gal(b1-4)GlcNAc(b1-2)Man(a1-3)[GlcNAc(b1-3)Gal(b1-4)GlcNAc(b1-2)Man(a1-6)]Man(b1-4)GlcNAc(b1-4)[Fuc(a1-6)]GlcNAc
# Outline: as §1
# [5] = target: GlcNAc(b1-4)GlcNAc(b1-4)GlcNAc
# Outline: as §1
# [6] = target: GlcNAc(b1-4)[GlcNAc(b1-6)]GalNAc
# Outline: as §1
# Kdn(a2-6)Gal(b1-4)GlcNAc = target: Kdn(a2-6)Gal(b1-4)GlcNAc
# Outline: as §1
# [7] = target: Man(a1-2)Man(a1-3)[Man(a1-2)Man(a1-6)]Man
# Outline: as §1
# [8] = target: Neu5Ac(a2-3)Gal(b1-3)GalNAc
# Outline: as §1
# [9] = target: Neu5Ac(a2-3)Gal(b1-3)GalNAc(b1-4)[Neu5Ac(a2-8)Neu5Ac(a2-3)]Gal(b1-4)Glc
# Outline: as §1
# [10] = target: Neu5Ac(a2-3)Gal(b1-3)GlcNAc(b1-3)GalNAc
# Outline: as §1
# [11] = target: Neu5Ac(a2-3)Gal(b1-3)[Fuc(a1-4)]GlcNAc(b1-3)Gal(b1-3)[Fuc(a1-4)]GlcNAc
# Outline: as §1
# [12] = target: Neu5Ac(a2-3)Gal(b1-4)[Fuc(a1-3)]GlcNAc(b1-2)Man
# Outline: as §1
# [13] = target: Neu5Ac(a2-3)Gal6S(b1-4)GlcNAc
# Outline: as §1
# Neu5Ac(a2-6)Gal(b1-4)Glc = target: Neu5Ac(a2-6)Gal(b1-4)Glc
# Outline: as §1
# [14] = target: Neu5Ac(a2-6)Gal(b1-4)GlcNAc(b1-2)Man(a1-3)[Neu5Ac(a2-6)Gal(b1-4)GlcNAc(b1-2)Man(a1-6)]Man(b1-4)GlcNAc(b1-4)GlcNAc
# Outline: as §1
# [15] = target: Neu5Ac(a2-6)Gal(b1-4)GlcNAc(b1-2)[Neu5Ac(a2-6)Gal(b1-4)GlcNAc(b1-4)]Man(a1-3)[GlcNAc(b1-4)][Neu5Ac(a2-6)Gal(b1-4)GlcNAc(b1-4)Man(a1-6)]Man(b1-4)GlcNAc(b1-4)GlcNAc
# Outline: as §1
# [16] = target: Neu5Ac(a2-6)Gal(b1-4)GlcNAc(b1-3)Gal(b1-3)GlcNAc
# Outline: as §1
# [17] = target: Neu5Ac(a2-6)Gal(b1-4)GlcNAc(b1-3)Gal(b1-4)GlcNAc(b1-3)Gal(b1-4)GlcNAc(b1-2)Man(a1-3)[Neu5Ac(a2-6)Gal(b1-4)GlcNAc(b1-3)Gal(b1-4)GlcNAc(b1-3)Gal(b1-4)GlcNAc(b1-2)Man(a1-6)]GalNAc
# Outline: as §1
# [18] = target: Neu5Ac(a2-6)Gal(b1-4)GlcNAc(b1-3)Gal(b1-4)GlcNAc(b1-6)[Gal(b1-3)]GalNAc
# Outline: as §1
# [19] = target: Neu5Ac(a2-8)Neu5Ac(a2-3)Gal(b1-3)GalNAc(b1-4)[Neu5Ac(a2-8)Neu5Ac(a2-3)]Gal(b1-4)Glc
# Outline: as §1
# [20] = target: Neu5Ac(a2-8)Neu5Ac(a2-8)Neu5Ac(a2-8)Neu5Ac(a2-3)[GalNAc(b1-4)]Gal(b1-4)Glc
# Outline: as §1
# [21] = target: Neu5Gc(a2-3)Gal(b1-4)[Fuc(a1-3)]GlcNAc
# Outline: as §1
binder,measurement,setting,value
B1,glycan array binding signal (z-score),Gal6S(b1-4)Glc6S,-0.014
same,glycan array binding signal (z-score),Gal6S(b1-4)GlcNAc,-0.568
same,glycan array binding signal (z-score),GalNAc(a1-3)Gal,-0.104
same,glycan array binding signal (z-score),GalNAc(a1-3)GalNAc,-0.834
same,glycan array binding signal (z-score),GalNAc(b1-3)GalNAc,-0.693
same,glycan array binding signal (z-score),GalNAc(b1-4)Gal(b1-4)Glc,2.27
same,glycan array binding signal (z-score),Glc(b1-4)Glc,-0.17
same,glycan array binding signal (z-score),[1],-0.744
same,glycan array binding signal (z-score),[2],0.459
same,glycan array binding signal (z-score),[3],3.48
same,glycan array binding signal (z-score),[4],-0.014
same,glycan array binding signal (z-score),[5],-0.449
same,glycan array binding signal (z-score),[6],-0.956
same,glycan array binding signal (z-score),Kdn(a2-6)Gal(b1-4)GlcNAc,0.098
same,glycan array binding signal (z-score),[7],-0.68
same,glycan array binding signal (z-score),[8],-0.079
same,glycan array binding signal (z-score),[9],0.255
same,glycan array binding signal (z-score),[10],-0.378
same,glycan array binding signal (z-score),[11],1.14
same,glycan array binding signal (z-score),[12],2.57
same,glycan array binding signal (z-score),[13],-0.415
same,glycan array binding signal (z-score),Neu5Ac(a2-6)Gal(b1-4)Glc,-0.381
same,glycan array binding signal (z-score),[14],0.509
same,glycan array binding signal (z-score),[15],2.9
same,glycan array binding signal (z-score),[16],-0.312
same,glycan array binding signal (z-score),[17],3.41
same,glycan array binding signal (z-score),[18],-0.176
same,glycan array binding signal (z-score),[19],-0.741
same,glycan array binding signal (z-score),[20],0.562
same,glycan array binding signal (z-score),[21],0.205
